ROC1-CUL1 inh: inhibitors of human ROC1-CUL1 ubiquitin ligase activity. E3 ubiquitin-protein ligase RBX1 (Homo sapiens) + Cullin-1 (Homo sapiens), P62877+Q13616. in vitro K48 di-Ub FRET, acceptor:donor ratio, 45 min. inhibition, % at 10 µM. 140,000 tested, 0.6% active; in the data active = inhibition above about 25%
Target sequence (P62877 whole entry, looked up): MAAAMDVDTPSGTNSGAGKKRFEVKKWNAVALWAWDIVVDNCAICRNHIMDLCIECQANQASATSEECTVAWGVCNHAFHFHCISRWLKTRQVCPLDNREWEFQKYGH
Target sequence (Q13616 whole entry, looked up): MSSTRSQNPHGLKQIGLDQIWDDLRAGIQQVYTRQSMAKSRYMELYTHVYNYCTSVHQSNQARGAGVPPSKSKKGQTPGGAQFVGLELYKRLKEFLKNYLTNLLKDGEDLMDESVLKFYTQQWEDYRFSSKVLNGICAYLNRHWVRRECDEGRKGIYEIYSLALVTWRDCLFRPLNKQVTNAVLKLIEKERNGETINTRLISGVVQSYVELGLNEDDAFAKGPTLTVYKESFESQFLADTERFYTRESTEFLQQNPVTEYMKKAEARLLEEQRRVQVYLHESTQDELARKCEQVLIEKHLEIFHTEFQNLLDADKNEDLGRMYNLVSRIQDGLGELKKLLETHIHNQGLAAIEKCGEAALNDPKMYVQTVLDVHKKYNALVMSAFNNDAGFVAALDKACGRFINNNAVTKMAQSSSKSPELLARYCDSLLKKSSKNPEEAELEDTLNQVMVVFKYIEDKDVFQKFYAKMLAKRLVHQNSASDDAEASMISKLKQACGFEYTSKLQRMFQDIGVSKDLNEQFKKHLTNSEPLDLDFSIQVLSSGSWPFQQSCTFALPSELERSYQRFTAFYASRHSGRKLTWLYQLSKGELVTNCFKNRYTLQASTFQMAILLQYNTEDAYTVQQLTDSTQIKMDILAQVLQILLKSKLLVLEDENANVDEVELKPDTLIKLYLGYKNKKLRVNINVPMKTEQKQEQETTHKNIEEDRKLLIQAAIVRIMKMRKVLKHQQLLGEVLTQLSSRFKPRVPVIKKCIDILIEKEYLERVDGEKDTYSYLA
Numbers without * were called inactive. The sample as a whole holds a higher share of hits than the screen did.

SMILES	ROC1-CUL1 inh
Cc1cccc(NS(=O)(=O)c2ccc3c(c2)[C@H]2C=CC[C@H]2[C@@H](c2ccc(C(C)(C)C)cc2)N3)c1	-2
CCC(c1ccccc1)c1n[nH]c2c1CN(C(=O)CC1CNCCO1)CC2 (stereo not given)	-8
CCCn1cc(NC(=O)Cn2ncc(N3CCCC3)cc2=O)nn1	1
CCOc1ccc(NC(=O)CC2C(=O)N(c3ccc(C)cc3)C(=O)N2Cc2ccc(OC)cc2)cc1 (stereo not given)	-6
Cc1ccnc(NC(=O)c2ccc(Cl)cc2Cl)c1	6
O=[N+]([O-])c1ccc(O)c(C=Nc2cc(Cl)cc(Cl)c2)c1	-5
CC(C)(C)c1cc(OC(=O)c2ccco2)ccc1O	0
COc1cccc(C2C(C(=O)OC(C)C)=C(C)N=c3s/c(=C/c4ccc(C)o4)c(=O)n32)c1 (stereo not given)	7
Cc1ccc(C)c(S(=O)(=O)Nc2ccc(C(=O)N3CCCC3)cc2)c1	2
Cc1c(C(=O)O)cccc1-c1ccc(/C=C2\SC(=O)N(CC(=O)Nc3ccc4c(c3)OCO4)C2=O)o1	26*
O=C1NN(c2ccc(I)cc2)C(=O)/C1=C\c1ccc(N2CCOCC2)cc1	-3
O=c1cc(N2CCCCC2)cnn1CCn1cncn1	3
NC(=O)CSc1nc(SCC(N)=O)c2c(-c3ccccc3)cc(-c3ccccc3)nc2n1	-1
Cc1ccc(S(=O)(=O)N=C2Cc3ccccc3N2C)cc1	27*
O=C(COc1ccc(F)cc1)N1CCN(c2ccc(F)cc2)CC1	1
COc1cc(C=C2C(=O)NC(=S)NC2=O)c(Cl)cc1O	1
N#Cc1ccc(S(=O)(=O)N2CCC(Oc3cccc(C(F)(F)F)c3)CC2)cc1	5
CCCCOc1ccc(C2C(C(=O)Nc3ccccc3OC)C(C)=Nc3nnnn32)cc1OC (stereo not given)	6
CCN(CC)c1ccc(/C=C2\C(=O)NN(c3ccc(Cl)c(Cl)c3)C2=O)cc1	2
COc1ccc(C2C3=C(N=c4s/c(=C/c5ccc(O)c([N+](=O)[O-])c5)c(=O)n42)c2ccccc2CC3)cc1 (stereo not given)	44*
Cc1cc(/C=C2\C(=O)NC(=S)N(C)C2=O)c(C)n1-c1ccc(C(=O)O)cc1	3
CC(=O)Nc1ccc(-n2c(C)ccc2C)cc1	2
CN1/C(=C\C=C2/SC(=S)NC2=O)C(C)(C)c2ccccc21	34*
O=C(Nc1ccc(S(=O)(=O)Nc2ccc(Cl)nn2)cc1)c1ccc(COc2cccc(Cl)c2)o1	14
O=[N+]([O-])c1ccccc1C=Nc1ccccc1Cl	-4
SMILES	ROC1-CUL1 inh
CC(=O)Nc1cccc2c1C(=O)N(c1cccc(C(=O)O)c1)C2=O	-15
C1=C(c2ccccc2)N2C(=NN=C(c3ccccc3)C2c2ccccc2)S1 (stereo not given)	41*
Cc1[nH]cnc1CSCc1ccccc1	15
CCCCSC(CO)CS(=O)Cc1ccccc1 (stereo not given)	-5
Cc1ccc(/C=N/NC(=O)CSc2nnc(-c3ccc(Br)cc3)n2C)cc1	-1
Cc1ccc(NC(=O)/C=C/c2ccc(Cl)cc2)c(Br)c1	-8
CN(CCC(O)c1ccccc1)C(=O)CCCn1nnnc1CN1CCOCC1 (stereo not given)	0
CCCN(CC1CC1)C(=O)c1cn(Cc2ccccc2C)nn1	-1
CCc1c2c(nc3sc(C(=O)c4ccc(Cl)c(Cl)c4)c(N)c13)CC(C)(C)CC2=O	2
CN=C1CC=C(Br)C=C(C(=O)/C=C/c2ccc(C#N)cc2)C1=O	4
CCOC(=O)N1CCN(C(=O)c2cc(COc3cccc(OC)c3)[nH]n2)CC1	-3
CC(=O)CSc1nc2scc(-c3ccc(C)o3)c2c(=O)n1-c1ccccc1	-5
Cc1ccc(N=C2S/C(=C\c3ccc(O)cc3)C(=O)N2c2ccc(C)cc2)cc1	-9
COc1ccccc1C1C2=C(OC(=N)C1C#N)C(=O)c1ccccc1C2=O (stereo not given)	-5
Cc1ccc(S(=O)(=O)Oc2ccc(C3(C)CC(C)(C)NC(=S)N3)c(OS(=O)(=O)c3ccc(C)cc3)c2)cc1 (stereo not given)	-4
COc1cc(/C=C2\C(=O)N(c3cccc(F)c3)N=C2C)ccc1O	0
Cc1cccc(NC(=O)CCn2nc(C)c3c(C)n(-c4ccccc4)nc3c2=O)c1C	-4
O=C1CC=Cc2ccc(O)c(O)c2C1=O	53*
CCCCCCCC1=NN2C(=N)/C(=C/c3ccc(-c4ccc(Cl)cc4)o3)C(=O)N=C2S1	3
CC(=O)CC1(O)C(=O)N(CN2CCOCC2)c2ccccc21 (stereo not given)	1
O=c1oc2c(cc(NS(=O)(=O)c3ccc(Br)cc3)c3ccccc32)s1	2
CCc1ccc(-c2cc(C(=O)Nc3ccncc3)c3cc(Br)ccc3n2)cc1	4
Cc1ccc(Sc2cc3ccccc3oc2=O)cc1	-15
Cc1ccccc1Sc1ccc([N+](=O)[O-])cn1	1
c1ccc2c(c1)ccc1ccc3ncsc3c12	8
SMILES	ROC1-CUL1 inh
Cc1cccc(OCC(=O)N/N=C/c2cccn2-c2ccc([N+](=O)[O-])cc2)c1	-3
O=C(Cc1ccccc1)Nc1cccc(S(=O)(=O)c2cccc(NC(=O)Cc3ccccc3)c2)c1	-2
OC(CNC1CCCCC1)CN1c2ccccc2Sc2ccccc21 (stereo not given)	13
C=CCN1C(=O)/C(=C/c2ccc(-c3ccc(C(=O)O)cc3)o2)SC1=S	5
COc1ccc(-c2ccc3c(N)c(C(=O)Nc4ccc(Br)cc4Br)sc3n2)cc1	0
Cc1ccc(NC(=O)CN2C(=O)c3ccccc3C2=O)cc1Cl	-11
COc1ccccc1/C=C1/C(=O)NN(c2ccc(Br)cc2)C1=O	3
O=C1C(=O)/C(=C/c2ccccc2)CCC/C1=C/c1ccccc1	-1
COc1ccc(NS(=O)(=O)c2ccc3c(c2)[C@H]2C=CC[C@H]2[C@@H](c2ccc(C(=O)O)cc2)N3)cc1	97*
O=C1OC(c2ccco2)=N/C1=C\c1cccc([N+](=O)[O-])c1	-6
O=C(O)c1cccc(N2C(=O)/C(=C/c3ccc4c(c3)OCO4)SC2=S)c1	-2
c1ccc(-c2cc(N3CCCCC3)ncn2)cc1	-4
O=C(O)c1ccccc1SC1C(=O)Oc2ccccc2C1=O (stereo not given)	46*
CN(C)c1nc(N)n(CCO)c(=O)n1	8
O=C1Nc2ccccc2C(=O)C1Sc1ccccc1 (stereo not given)	0
COc1cc(/C=C2/C(=O)N(c3ccc(S(=O)(=O)O)cc3)N=C2C)ccc1OC(=O)c1cccs1	56*
COC(=O)CN1N=C(c2ccc(NC(C)=O)cc2)CSC1=O	8
N#Cc1nc(COc2ccc(Br)cc2)oc1N1CCC(Cc2ccccc2)CC1	-4
Clc1ccc(CNc2ccc(N3CCN(Cc4ccccc4)CC3)cc2)cc1	2
COc1cc(/C=C2\C(=O)N(c3ccc(S(N)(=O)=O)cc3)N=C2C)cc(OC)c1OC	32*
C=C(C)CNCc1ccc(OCC(O)CN2CCC(C(=O)OC)CC2)cc1 (stereo not given)	-2
CC1CCN(C(=O)Cn2cnc3c(sc4nc5c(cc43)COC(C)(C)C5)c2=O)CC1	10
O=C(N/N=C/c1cc(Br)c(O)c(Br)c1O)C(O)c1ccccc1 (stereo not given)	13
CC(=O)Oc1c(Cl)c(=O)n(C)c2ccccc12	60*
O=C(NCC1Cc2cccc(-c3ncccn3)c2O1)C1CC1 (stereo not given)	6
COc1ccc(N2C(=O)/C(=C/c3cc(C)n(-c4ccc(NC(C)=O)cc4)c3C)C(=O)NC2=S)cc1	7
CCc1ccccc1N1C(=O)/C(=C/c2cccn2-c2ccc(Cl)cc2)C(=O)NC1=S	36*

High-throughput results (PubChem BioAssay)
